Many of the other results were omitted from the sample, so hits are more common in it than they were.
Shiga toxin inh = A qHTS for Small Molecule Inhibitors of Shiga Toxin; AID 2315, 2010; 290,000 compounds, 9.2% hits; Vero cells, Shiga toxin protein synthesis inhibition reporter; inhibition, % at 38.7 µM; in the data active = inhibition mostly above about 28%, no sharp cut-off; inactive = mostly below about 43%; also: 0% is about no effect
Sm TGR block = qHTS Assay for the Inhibitors of Schistosoma Mansoni Peroxiredoxins. purified TGR, DTNB reduction, TNB absorbance 405 nm. Potency, µM (titrated, usually from 114 µM), without a hit: top-dose activity change, negative = inhibition, usual class: inhibitors. 360,000 compounds, 3% hits; also: potency is read from the fitted curve at half-maximal effect; % is scaled to controls: 0 for no effect and ±100 for the full control effect; nearly all actives have a fitted effect of over 60% in size
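First, TGR (20 nM dispensed) and NADPH were mixed with compound. Second, a 15 min room-temperature incubation followed. Third, further NADPH and then DTNB were added to start the reaction. Finally, TNB absorbance was monitored kinetically.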
TbPYK inhibitor = qHTS of Trypanosoma Brucei Inhibitors; TbPYK enzyme, Kinase-Glo Plus ATP luminescence, 45 min; Potency, µM (series often up to 76.8 µM), for inactives: top-dose activity, negative = inhibition, hits mostly inhibitors; 410,000 compounds, 0.12% hits; also: potency is read from the fitted curve at half-maximal effect; % is scaled to controls: 0 for no effect and ±100 for the full control effect; nearly all actives have a fitted effect of over 50% in size
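Readout: single end-point luminescence (Kinase-Glo Plus, 10 min). Reaction conditions were TbPYK/substrate plus 130 uM ADP, 45 min at RT, pH 7.2 TEA buffer. No-enzyme wells served as controls, and data were normalized before concentration-response fitting.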
LmPK inhibitor = qHTS Assay for Inhibitors of Leishmania Mexicana Pyruvate Kinase (LmPK) | Q27686 | purified LmPK, Kinase-Glo ATP luminescence, 1 h | Potency, µM (highest dose often 57.5 µM), for the others: at the highest dose activity change, negative = inhibition, usual class: inhibitors | 290,000 compounds, 0.37% hits | AID 1721, 2009; also: potency is read from the fitted curve at half-maximal effect; % is scaled to controls: 0 for no effect and ±100 for the full control effect
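Pyruvate kinase activity monitored as ATP production (luciferase luminescence). Conditions: 0.1 nM enzyme, 0.5 mM PEP, 0.1 mM ADP, 1 h, RT; normalized against uninhibited and no-enzyme wells.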
Giardia FBPA inh = qHTS Assay for Inhibitors of Fructose-1,6-bisphosphate Aldolase from Giardia Lamblia | A8B2U2 | purified Giardia FBPA | Potency, µM (series often up to 59.6 µM), for inactives: top-dose activity, negative = inhibition, actives largely listed as inhibitors | 290,000 compounds, 0.71% hits; also: potency is read from the fitted curve at half-maximal effect; % is scaled to controls: 0 for no effect and ±100 for the full control effect; nearly all actives have a fitted effect of over 55% in size
Target sequence (A8B2U2 whole entry, looked up): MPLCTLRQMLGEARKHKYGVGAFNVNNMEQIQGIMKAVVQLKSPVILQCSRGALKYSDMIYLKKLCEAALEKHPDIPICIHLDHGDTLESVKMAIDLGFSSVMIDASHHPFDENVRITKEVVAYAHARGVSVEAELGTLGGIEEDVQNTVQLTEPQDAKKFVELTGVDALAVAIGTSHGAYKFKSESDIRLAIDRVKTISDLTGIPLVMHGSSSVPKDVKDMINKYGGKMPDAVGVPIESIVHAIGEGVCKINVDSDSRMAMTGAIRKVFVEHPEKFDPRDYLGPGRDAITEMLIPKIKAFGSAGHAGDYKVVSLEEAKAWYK
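40 nM FBPA preincubated 10 min at RT with compound (up to 57.5 uM final), then substrate plus GAPDH/TPI/NAD/arsenate coupling and diaphorase/resazurin added. Fluorescence read after 20 min at RT, 525/598 nm.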
CHX counter = Cycloheximide Counterscreen for Small Molecule Inhibitors of Shiga Toxin | cell reporter, cycloheximide protein synthesis inhibition counterscreen | 300,000 compounds, 12% hits | max response, %; in the data active = max response mostly above about 13%, no sharp cut-off; inactive = mostly below about 14%; also: read at 38.3 µM for the half of the compounds with a filed dose; 0% is about no effect
The depositor's hits bear a star; ? = inconclusive; . = no result shown. Unless noted, calls follow the shape of the dose curve; as a rule, active = well fitted curve in the direction sought with a large enough effect; inconclusive = small, poorly fitted or top-dose-only effect, or another doubt; inactive = no such curve, though single readings can be large; an effect the other way counts as inactive or inconclusive.

SMILES	Shiga toxin inh	Sm TGR block	TbPYK inhibitor	LmPK inhibitor	Giardia FBPA inh	CHX counter
CSc1cccc(CNC(=O)CC2C(=O)NCCN2CC(C)(C)C)c1 (stereo unspecified)	-13	40µM*	-3%	1%	-20%	1
COC(=O)c1cccnc1NC(=S)NC1CCCCC1	-13	-14%	-3%	0%	3%	-1
CN(C)S(=O)(=O)c1ccc(C(=O)NC(=O)CSc2nncs2)cc1	.	.	-6%	.	.	.
COc1ccc(C2=NOC(CN3C(=O)c4ccccc4S3(=O)=O)C2)cc1 (stereo unspecified)	125*	-3%	-1%	4%	1%	64*
CCC(O)(CC)C(=O)NN(C(=O)CCl)c1ccccc1	5	22µM*	2%	-2%	4%	1
Brc1cccc2sc(N3CCN(c4ccccc4)CC3)nc12	30*	10%	0%	8%	2%	24*
CCOC(=O)N1CCc2c(sc3c2c(=O)n(-c2ccc(CC)cc2)c(=O)n3CC(=O)c2ccc(F)cc2)C1	.	0%	2%	.	.	.
COc1ccc(NC(=O)C2CCCN(S(=O)(=O)c3ccc(F)cc3)C2)cc1 (stereo unspecified)	.	-2%	-1%	.	.	.
Cc1ccc(NCc2nnc(SCC(=O)NCc3ccco3)n2CC2CCCO2)cc1Cl (stereo unspecified)	-17	50µM*	-10%	5%	-9%	7
O=C1CN(C(=O)COC(=O)/C=C/c2ccco2)c2ccccc2N1	4	?	-6%	-5%	-3%	11
CCc1ccc2[nH]c(C(=O)Nc3ccc(Br)c(C)n3)cc2c1	137*	-2%	-16%	-1%	2%	32*
COc1ccc(-c2nc3ccccc3o2)cc1NC(=O)c1cccc2c(Cl)cccc12	.	8%	0%	.	.	.
c1coc(CN(Cc2ccco2)c2ncnc3c2oc2ccccc23)c1	40	?	-21%	1%	-30%	19*
CC(C)CCCC(C)C1CCC2C3CC[C@H]4CC(=O)CC[C@@]4(C)C3CC[C@@]12C (stereo partly specified)	.	.	.	.	-1%	.
CCOC(=O)Cc1csc(NC(=O)NC2(C(F)(F)F)Oc3ccc(Cl)cc3O2)n1 (stereo unspecified)	-10	?	-10%	17%	?	0
O=C(COc1ccc(-c2ccccc2)cc1)N1CCN(C(=O)c2cccnc2)CC1	12	-11%	-4%	1%	3%	-3
Cc1ccc(C(=O)NC2=NCCS2)cc1	85*	0%	.	-16%	-11%	34*
CCOc1ccc(C(c2c(O)cc(C)n(CCOC)c2=O)N2CCN(c3ccc(F)cc3)CC2)cc1 (stereo unspecified)	.	5.6µM*	-8%	.	.	.
COc1ccccc1C(=O)Nc1ccc2nc(N3CCC(C)CC3)cc(C)c2c1	.	4%	-2%	.	.	.
COc1ccc(CNC(=S)Nc2ccccc2)cc1	21	35µM*	-5%	9%	-8%	7
c1ccc(CSc2ccc(-c3cccs3)nn2)nc1	51*	-17%	-6%	-1%	0%	44*
C/C(=N\Nc1nc2ccc(Cl)cc2o1)c1ccccc1	74*	1%	1%	4%	?	27*
CC(C)CNc1oc(-c2ccco2)nc1C#N	9	5%	2%	0%	-1%	8
CCN(c1cccc(C)c1)S(=O)(=O)c1cc2c3c(c1)CCN3C(=O)CC2	.	1%	5%	.	.	.
CC(=O)Nc1ccc(S(=O)(=O)Nc2ccc(Cc3ccncc3)cc2)cc1	4	9%	0%	3%	8%	-2
CN(C(=O)c1ccccc1F)C(c1ccccc1)c1ccccc1	24	1%	0%	0%	-5%	1
CCn1c(-c2cc(C3CC3)nc3ccccc23)n[nH]c1=S	-2	45µM*	?	-8%	20%	-3
COc1ccc(/C=N/NC(=O)c2ccn[nH]2)cc1COc1ccc([N+](=O)[O-])c(C)c1	55*	6%	2%	-2%	-2%	35*
Cc1cc(Cl)ccc1OCC(=O)N1CCCCC1	64*	-1%	2%	-3%	6%	47*
FC(F)Oc1ccccc1/C=N/n1cnc2ccccc21	116*	13%	5%	1%	-5%	50*

Screening results (PubChem)
